Experiment in all cases: pooled miR-30 sensor sort-seq; sequence = guide strand
What all share (conditions): shRNA

Test [1] addresses KLF15.
Test [2] concerns the target KLF14.
Test [3] has as its target KLC3.
For test [4], the target named is KPRP.
Test [5] concerns the target KRT86.
For test [6], the target named is KRTAP5-8.
Test [7] has as its target KRTAP4-7.
Test [8] has as its target KRTAP4-5.
For test [9], the target named is KRTAP13-2.
Test [10] addresses L1TD1.
Test [11] deals with LAMC1.
The target in test [12] is LANCL2.
Note: reference of the scale not given here.

In turn, TAACATTGCCATGTCCCTCTGG had a sensor-assay potency score (higher = more potent) in test [1] of 0.313.
Take ATATCTGGATGATAGGTTGGGT: the sensor-assay potency score (higher = more potent) in [2] is -0.162.
With TTGTAATAGGCTTTGGTGCAGC, the sensor-assay potency score (higher = more potent) in test [2] is -0.333.
Same read-out and setting: with TTGAGGTGCGACGACTTGTAAT the figure was -1.63.
On to TTTGGTGTACATCTTGCTGCAG, for which the sensor-assay potency score (higher = more potent) in test [1] amounted to 0.126.
As for TACTCGATCATATCTGGATGAT, in test [2], the sensor-assay potency score (higher = more potent) is -0.368.
Take TTCTTTGTACTTGTTCTGGTCC: the sensor-assay potency score (higher = more potent) in test [3] is -0.164.
In the case of TAAACCTGTCAAAACAAGCTAG, in test [1], the sensor-assay potency score (higher = more potent) was -0.421.
For TTGGTCAGGTGGTCGCTCCGGG, the sensor-assay potency score (higher = more potent) in test [2] was -0.324.
With TTGGAGAGTGAGCTGCTGCGGC, in [3], the sensor-assay potency score (higher = more potent) was -0.586.
Turning to TCTCGCACACAGGACACTGGTA, the sensor-assay potency score (higher = more potent) in test [1] was -0.647.
In the case of TTCTGTTTCAGGTAGGCTGAGG, the sensor-assay potency score (higher = more potent) in test [3] was -0.432.
For TTCTTGTCGCAGTCGAGCCAGT, the sensor-assay potency score (higher = more potent) in test [2] was -1.02.
Turning to TAGTTGTTGCAGGTAGCCCTTG, in [4], the sensor-assay potency score (higher = more potent) was -0.668.
On the same count and under the same terms, with TTGGTCTCCATGGCCATCCTGA the figure was -0.799.
Sequence TTTATTGGAAACACAGAGTGAA yielded a sensor-assay potency score (higher = more potent) in test [5] of 0.556.
Regarding AGCCTGAGGAGCAACAGCAGGG, in test [6], the sensor-assay potency score (higher = more potent) was -1.24.
As to TCAGTGACAAAACTGGTCCTGC, in test [7], the sensor-assay potency score (higher = more potent) is 0.367.
Turning to ATTCACAGCAATAGGGGCGGCA, the sensor-assay potency score (higher = more potent) in [8] is -0.786.
Take TGGTCTGACAGCAGCTGGGGCG: in [7], the sensor-assay potency score (higher = more potent) was -1.46.
For the sequence TCCAGATCCATAGCCGAGGGAA, in test [9], the sensor-assay potency score (higher = more potent) is -1.28.
Turning to TGGAGATGCAGCAGCTAGGGTG, the sensor-assay potency score (higher = more potent) in test [8] was -1.53.
Consider TCGTCTTGCAAGGACTGCAGAG, for which the sensor-assay potency score (higher = more potent) in [9] was -0.616.
Take TGACAGAGGACTTGGCCGCAGC: the sensor-assay potency score (higher = more potent) in [7] is -1.09.
Still for that read-out and setting: the figure for CTGGACACACAACAGCTGGGGC is -1.77; for TATTGAATGACATCAACCCCAC it is -0.0813.
Regarding TAACCCAGGGATCTGACACCAC, the sensor-assay potency score (higher = more potent) in [9] was -0.823.
The sequence TTTAATGAATGTGATTGTCTGT came in with a sensor-assay potency score (higher = more potent) in test [8] of 0.174.
Still for that read-out and setting: with ATGAATGTGATTGTCTGTCATT the figure was -1.58.
Still for that read-out and setting: with TAGGGTGGCAGCAGGTGGGCTG the figure was -0.712; with TGGATTCACAGCAATAGGGGCG, -0.512.
For the sequence CAGCAGGTCGTCTCACAGCAGC, the sensor-assay potency score (higher = more potent) in test [7] is -2.76.
On to TAACATATTTTAATGAATGTGA, for which, in test [8], the sensor-assay potency score (higher = more potent) is -0.0651.
As for TAGCGCAGGTAGTCACCACAGG, in test [9], the sensor-assay potency score (higher = more potent) is -0.777.
Turning to TGCTCAGAGCTGACAGAGCCAC, the sensor-assay potency score (higher = more potent) in test [8] is -1.57.
As for TAGGACGTCTGGCAGCTGGTGG, the sensor-assay potency score (higher = more potent) in [9] is -1.01.
As to TTAATGAATGTGATTGTCTGTC, the sensor-assay potency score (higher = more potent) in test [8] came to 0.0544.
As for AGCTGGACACACAACAGCTGGG, the sensor-assay potency score (higher = more potent) in test [7] was -1.49.
As to AGCAGCTAGAGCCACATCCCCC, the sensor-assay potency score (higher = more potent) in test [6] is -1.72.
Turning to TAGAGACCCAGAGTAAGTCGTC, the sensor-assay potency score (higher = more potent) in [9] amounted to 0.623.
With TGGTCTGGCAGCAGCAGGGGCG, the sensor-assay potency score (higher = more potent) in test [8] is -1.72.
Regarding TGCAGGGCTTACAACAGCTGGA, the sensor-assay potency score (higher = more potent) in [6] was -1.15.
For TCTGACAGCAGCTGGGGCGGCA, the sensor-assay potency score (higher = more potent) in test [7] was -1.19.
In the case of TGAGGAGCAACAGCAGGGCTTA, the sensor-assay potency score (higher = more potent) in test [6] was -1.48.
In turn, TTATATGAGATCATCACAGTTA had a sensor-assay potency score (higher = more potent) in test [8] of 0.439.
Take TTGCAGCAGCTGGACATACAGC: the sensor-assay potency score (higher = more potent) in test [7] is -1.51.
Still for that read-out and setting: the figure for TGGTCAGAGCACACGGAGCCAC is -1.43.
Consider ACAGCTTCCATAACCCAGGGAT, for which the sensor-assay potency score (higher = more potent) in test [9] was -0.532.
On to TGGAGATGCAGCACCTAGGGTG, for which, in test [7], the sensor-assay potency score (higher = more potent) is -0.36.
For the sequence TGGTCTGTAACAAGGAGACTGG, in [9], the sensor-assay potency score (higher = more potent) is -0.828.
Turning to TAGCAGGTGGTCCTGCAACAGG, in test [7], the sensor-assay potency score (higher = more potent) is -1.7.
On the same count and under the same terms, the figure for CAGCTGGACACACAACAGCTGG is -1.96.
With TGGTAGCACACAGACTGGCAGC, the sensor-assay potency score (higher = more potent) in test [8] is -1.41.
With TTACAACAGCTGGACTGGGAAC, the sensor-assay potency score (higher = more potent) in [6] was -1.86.
For the sequence CAGGTGGTCTGACAGCAGCTGG, the sensor-assay potency score (higher = more potent) in test [7] was -2.02.
On the same count and under the same terms, the figure for TAGGGTGGCAGCAGGTCGTCTC is -0.549.
Consider TTGAATTTCCATTAAGACCTTA, for which the sensor-assay potency score (higher = more potent) in test [10] is 0.102.
Sequence TTCGCTTGTTCATACTTCCTAT displayed a sensor-assay potency score (higher = more potent) in test [11] of 0.107.
For TTTCTGTCAAGGTTTCTTGGTC, the sensor-assay potency score (higher = more potent) in [12] was -0.185.
For TTCATCAGTACACAAGGCCTGC, the sensor-assay potency score (higher = more potent) in test [11] is -0.475.

These data come from the OligoGym collection.
